# Data: ChEMBL document CHEMBL3988442, “University of Dundee, Small-Polar-MMV Screening Library” (2021)
# Hit rate of the full screen: of about 48,000 compounds, about 13,000 (27%) showed an effect of 50% or more. This is one part of the list.
# System: Wolbachia pipientis
# Experiment: Anti-Wolbachia Cell-Based Screen
# Assay type: functional
# Design: scale not given: in the data most compounds retested in dose-response had high values
# Conditions: 5 µM
row,SMILES,Percent Effect [%]
1,Cc1nc(CNC(C(=O)N2CCOCC2)c2ccccc2)cs1 (stereo not drawn),-4.254
2,COc1ccccc1CC(=O)NCc1ccnc(NC2CC2)c1,-7.733
3,COc1ccc(NC(=O)Cn2nc(C)c(C)cc2=O)cc1Cl,-5.001
4,CNC(=O)CCc1cccc(C2CCCN(c3cc(C)ncn3)C2)n1 (stereo not drawn),97.41
5,Cc1ccc2c(c1)C(N1CCOCC1)CC21CCNCC1 (stereo not drawn),-7.905
6,Cn1cc(CN2CCO[C@@H]3CN(C4CCCC4)C[C@@H]3C2)cn1.O=C(O)C(F)(F)F.O=C(O)C(F)(F)F,-1.397
7,CCCc1noc(CN2CCC(N(C)Cc3nnc(C4CC4)o3)C2)n1 (stereo not drawn),109.8
8,CCSCCN1CCCN(S(C)(=O)=O)CC1,101
9,Cc1cncc(C(=O)N2CC[C@@H]3[C@H]2CCC(=O)N3CCN(C)C)c1.O=C(O)C(F)(F)F.O=C(O)C(F)(F)F,-10.7
10,Cc1ccc(CN2CC[C@H]3C[C@H](c4nc(C5CC5)cs4)O[C@@H]3C2)o1,7.352
11,Cc1noc2ncnc(NC(CC(C)(C)C)c3cccnc3)c12 (stereo not drawn),-8.396
12,CN(C)Cc1nnc(C(=O)N(C)Cc2ccc(F)cc2)o1,-46.46
13,CS(=O)(=O)N1CC[C@@H](CC(=O)O)[C@@H](CC2=NCCc3cc(F)ccc32)C1,-4.983
14,Cc1cc(-c2nn3c(C(C)C)nnc3s2)on1,113.9
15,COc1ccc(C(=O)Nc2cc(CC(C)C)nn2C)cc1,109.3
16,Cc1ccc(C(=O)NCCCN(C)S(C)(=O)=O)cc1-n1cccc1,108.6
17,COc1ccc(C(C(=O)O)N2CCN(C3CCCC3)CC2)cc1OC (stereo not drawn),20.13
18,O=C(NCCn1cccn1)C1CCC(=O)N(CC2CCCCC2)C1 (stereo not drawn),7.611
19,CC(C)(C)c1nnc(CN2CCC(c3cc4ccccc4[nH]3)CC2)o1,4.334
20,Cc1ccc(N2CCC(C(=O)O)(n3ccc(C(C)C)n3)CC2)nn1,-12.67

row,SMILES,Percent Effect [%]
1,O=C(c1cc(-c2ccco2)nc2c(Cl)cccc12)N1CCS(=O)(=O)CC1,-1.812
2,CNC(=O)CN1CCCC1c1ccccc1Br (stereo not drawn),2.059
3,Cc1ccc(CCN2C(=O)CC[C@H]3CN(Cc4cnn(C)c4)CC[C@H]32)o1,42.08
4,O=C(O)c1ccc2[nH]cc(CN3CCOCC3)c2c1,-9.058
5,CC(C)C[C@H](Nc1nc(C2CCCC2)nc2c1cnn2C)C(N)=O,1.529
6,Cc1ccc(C(=O)NS(C)(=O)=O)cc1-n1cccc1,119
7,O=C(O)C(F)(F)F.O=C(O)C(F)(F)F.c1cncc(C2COC3(CCN(CC4CCOCC4)CC3)C2)c1 (stereo not drawn),107.8
8,CCc1cnc(N2CC[C@@H]3CN(C(=O)c4ccco4)CCO[C@@H]3C2)nc1,10.92
9,N#Cc1ccnc(N2CCN(CC(O)c3c(F)cccc3F)CC2)c1 (stereo not drawn),-15.75
10,O=C(NC1CCc2c(ccc(=O)n2CC2CC2)C1)c1ccsc1 (stereo not drawn),1.111
11,O=C(CCNc1ccc(Cl)cn1)NCc1ccncc1,-15.58
12,CC(C)N(Cc1ccc(C#N)cc1)Cc1nnsc1Cl,-0.2197
13,O=S(=O)(Nc1cnn(C2CCOCC2)c1)c1ccc(Br)cc1,132.2
14,Cc1cccc(CN2C(=O)CC[C@@H]3[C@H]2CCN3Cc2nccn2C)n1.O=C(O)C(F)(F)F.O=C(O)C(F)(F)F.O=C(O)C(F)(F)F,16.26
15,Cc1nc(N)cc(NCc2csc(N(C)C)n2)n1,-17.8
16,CCn1c(CN2CCCN(C(=O)OC)CC2)nc2c(F)cccc21,-3.965
17,Cn1ccnc1CN1CCN2C[C@H](Oc3ccccc3)C[C@H]2C1.O=C(O)C(F)(F)F.O=C(O)C(F)(F)F,-6.794
18,O=C(c1ccco1)N1CC(S(=O)(=O)c2ccc(Cl)cc2)C1,72.73
19,O=C(c1cccnc1-n1cncn1)N1CCN(C2CCCC2)CC1,9.271
20,CN(C)c1ncc(CNC(=O)Nc2ccc(C(F)(F)F)cc2)n1C,20.28

row,SMILES,Percent Effect [%]
1,Cc1cc(CN(C)C(=O)c2ccc(F)cc2Br)no1,-8.681
2,CCOCC1c2c(ncn2C)CCN1C(=O)c1cnc(C)cn1.O=C(O)C(F)(F)F (stereo not drawn),107
3,O=C1NCC(C(=O)Nc2ncc(Cc3cccc(F)c3)s2)N1 (stereo not drawn),100.2
4,Cn1cc(S(=O)(=O)Nc2ccc(Cl)cn2)cc1C(N)=O,6.201
5,CCn1cc(CN2CCC(N3CCC(O)CC3)CC2)cc1C#N,0
6,Cc1cccc(S(=O)(=O)NC(=O)CN(C)Cc2ccccc2)c1,-8.063
7,O=C(COCc1ccccc1)N1CCC(OCc2cccnc2)CC1,-1.111
8,NC(=O)c1cn[nH]c1C1CCCN1C(=O)c1cnccn1 (stereo not drawn),109.9
9,N#Cc1cccc(CN2CCCC2c2ccc[nH]2)c1 (stereo not drawn),7.816
10,O=C(C1CCCN1Cc1nc(-c2ccco2)no1)N1CCSCC1 (stereo not drawn),97.23
11,O=C(NCCc1ccccc1)N1C[C@H]2C[C@H](C(=O)N3CCCC3)[C@@H](C1)O2,-4.163
12,CCOC(=O)c1coc(N2CCN(Cc3cc(C)cc(C)c3)C(=O)C2)n1,-24.84
13,COC(=O)c1ccc(NCc2csc(C)n2)cc1Cl,105.1
14,COc1ccc(NC(=O)C(C)(C)C)cc1OCc1cccnc1,-1.901
15,Cc1c[nH]nc1C1CN(c2cnccn2)CCO1 (stereo not drawn),155.2
16,CCN(CC)C(CNCc1ccc(C)o1)c1ccco1 (stereo not drawn),6.767
17,CCc1ccc(CNc2ccccc2CN2CCC(O)CC2)o1,-8.641
18,O=C1CC[C@H]2CN(Cc3ccc(Cl)s3)CC[C@H]2N1CCc1c[nH]cn1,-29.01
